Assay outcomes as filed in PubChem BioAssay.
Rows were chosen to be rich in hits. Some 3.9% of all compounds tested hit in one or more screens of this group.
BoNT F protease: inhibitors of Botulinum neurotoxin F light chain protease; Multiplex microsphere protease cleavage assay, flow cytometry; inhibition, % at 10 µM; actives 0.22% (n = 360,000); in the data active means inhibition above about 35%, passing the limit was not always enough; inconclusive means no clear call, values can overlap the other calls
Vc quorum ag-1: induces V. cholerae light production without autoinducers; V. cholerae BH1578 lux reporter, luminescence, 6 h; activation, % at 18.7 µM; actives 0.16% (n = 350,000); AID 588436; in the data active means activation mostly above about 9.7%, no sharp cut-off; inconclusive means no clear call, values can overlap the other calls; inactive means mostly below about 3.7%
BoNT A protease: inhibitors of Botulinum neurotoxin A light chain protease; multiplex microsphere protease substrate cleavage, flow cytometry; inhibition, % at 10 µM; actives 0.17% (n = 360,000); AID 588499; in the data active means inhibition above about 30%; inconclusive means no clear call, values can overlap the other calls
MazEF act: increases E. coli MazEF RNase cleavage of RNA; FAM/BHQ RNA-DNA oligo cleavage fluorescence, 5 h; activation, % at 20 µM; actives 0.32% (n = 350,000); in the data active means activation above about 50%
Target sequence (P0AE70 whole entry, looked up): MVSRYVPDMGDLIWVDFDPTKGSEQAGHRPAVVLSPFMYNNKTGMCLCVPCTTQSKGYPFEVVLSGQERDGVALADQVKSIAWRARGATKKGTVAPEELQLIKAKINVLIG
Anthrax LF inh2: blocks Bacillus anthracis lethal factor protease | P15917 | multiplex microsphere protease cleavage assay, LF | inhibition, % at 10 µM | actives 0.12% (n = 360,000) | AID 588501; in the data active means inhibition above about 30%; inconclusive means no clear call, values can overlap the other calls
Bead autofluor: flagged as autofluorescent in microsphere protease counterscreen; actives 3.1% (n = 360,000); fluorescence intensity (concentration not given with the values); compound autofluorescence counterscreen, microsphere flow cytometry; active compounds read high; in the data active means fluorescence intensity above about 16000; inconclusive means no clear call, values can overlap the other calls
Vc quorum ag-2: induces V. cholerae light production without autoinducers; shares compounds with Vc quorum ag-1; activation, % at 50 µM; V. cholerae BH1578 lux reporter, luminescence, 6 h; 620 tested, under 10 active
HeLa tox: kills HeLa cells within 24 hours | activity change, negative = cytotoxicity, % at 35 µM | 25 tested, under 10 active | HeLa viability, CellTiter-Glo ATP luminescence | shares compounds with Vc quorum ag-1;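 active means signal drop with fitted half-maximal concentration at or below twice the highest valid dose; inconclusive means flat curve with 30 to 70% loss, or poor fit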
BoNT-A LC CP1: inhibitors of Botulinum neurotoxin A light chain protease. actives 3% (n = 720). multiplex microsphere protease assay, flow cytometry. shares compounds with BoNT F protease. inhibition, % at 10 µM. AID 602139; in the data active means inhibition above about 32%
BoNT-F LC CP1: blocks botulinum neurotoxin F light chain protease; shares compounds with BoNT F protease; multiplex microsphere protease cleavage assay, flow cytometry; inhibition, % at 10 µM; 720 tested, under 10 active
Anthrax LF CP1: Bacillus anthracis lethal factor protease inhibition | inhibition, % at 10 µM | shares compounds with BoNT F protease | multiplex microsphere protease cleavage assay, LF | 720 tested, under 10 active
A number is an active result; . = inactive; ? = inconclusive; / = no result given. Unless noted, how the calls were made is not given here.

SMILES	BoNT F protease	Vc quorum ag-1	BoNT A protease	MazEF act	Anthrax LF inh2	Bead autofluor	BoNT-A LC CP1	BoNT-F LC CP1	Anthrax LF CP1	others
CCn1c(O)c(N=NC(=O)CNC(=O)Cc2ccccc2)c2ccccc21	.	.	.	.	.	.	/	/	/
CC(C)n1c(NCc2ccccc2O)nc2ccccc21	48.7	.	.	.	.	.	.	.	.
CCn1nnc(NCc2ccc(C)cc2)n1	/	/	/	/	/	/	/	/	/	HeLa tox=.
COc1ccc(CNC(=O)c2cc(-n3cnnc3)ccc2Cl)cc1	.	25.0	.	.	.	.	/	/	/	Vc quorum ag-2=.
Cc1nn(Cc2ccccc2)c(C)c1NC(=O)c1cc2nc(-c3ccco3)cc(C(F)(F)F)n2n1	/	.	/	.	/	/	.	.	.
COc1ccc(CC(N)c2csc(NC(=O)C(c3ccccc3)c3ccccc3)n2)cc1 (centres undefined)	.	.	.	/	.	.	/	/	/
Cc1cc(C(=O)O)sc1C	36	.	.	.	.	.	.	.	.
N#Cc1cc(Oc2ccccc2)c(-n2nnc3ccccc32)cc1C#N	.	.	.	.	.	.	/	/	/
C[C@@H]1CN([C@@H](C)CO)C(=O)CCCn2nncc2CO[C@@H]1CN(C)S(=O)(=O)c1cccc(F)c1	.	.	.	.	.	.	/	/	/
CC(Oc1ccc(Br)cc1)c1nc2c3ccccc3nc(=S)n2[nH]1 (centres undefined)	36.5	.	.	.	.	.	.	.	.
O=C(O)CC1(CC(=O)Nc2ccc(C(F)(F)F)cc2)CCCC1	39.8	.	.	.	.	.	.	.	.
COc1cc(NC(=O)COc2ccccc2)ccc1NC(=O)c1ccco1	.	.	.	.	.	.	/	/	/
COCC(=O)Nc1ccc2c(c1)[C@@H]1C[C@H](CC(=O)NCc3cccc(F)c3)O[C@@H](CO)[C@@H]1O2	.	.	.	.	.	.	/	/	/
CCCCCC1(C(=O)OCC)CC(CSC(=N)N)OC1=O (centres undefined)	.	.	.	.	.	.	/	/	/
Cn1cnc([N+](=O)[O-])c1Sc1nc2ccccc2[nH]1	.	.	.	.	33.8	.	.	.	.
Cc1nc(N2CCN(Cc3ccccc3)CC2)nc2c1C(=O)CCC2	.	.	.	.	.	.	/	/	/
O=C(CCn1c(=O)c2cccn2c2cccnc21)NCCCN1CCN(c2ccc(F)cc2)CC1	.	.	.	.	.	.	/	/	/
O=S(=O)(c1cccc(C(F)(F)F)c1)N1CCC(CO)(CCCc2ccccc2)CC1	.	.	.	.	49	.	.	.	.
COc1ccc(-c2nn(-c3ccccc3)cc2C(=O)NC2CC2)cc1	.	.	.	.	.	.	/	/	/
Cc1ccc(/C(N)=N/OC(=O)c2cc(-c3ccccc3)nc3ccccc23)cc1	.	.	.	.	.	.	/	/	/
COc1ccc(-c2oc3ncn4nc(COc5ccccc5)nc4c3c2-c2ccc(OC)cc2)cc1	.	.	.	.	.	.	/	/	/
O=C(Nc1ccc(Nc2ccncc2)cc1)c1ccc([N+](=O)[O-])cc1	.	.	.	.	36	.	.	.	.
CCOC(=O)N1CCN(C(=O)c2ccc3c(c2)NC(=O)/C(=C\c2cccc(C)c2)S3)CC1	.	.	.	.	.	.	/	/	/
O=C(O)CSc1nnc(-c2ccc(Cl)cc2)n1-c1ccccc1	35.7	.	.	/	.	.	.	.	.
CCCCOC(=O)c1cc(=O)[nH]c2ccc(C)cc12	.	.	.	.	.	.	/	/	/
SMILES	BoNT F protease	Vc quorum ag-1	BoNT A protease	MazEF act	Anthrax LF inh2	Bead autofluor	BoNT-A LC CP1	BoNT-F LC CP1	Anthrax LF CP1	others
CCN(CC)C(=O)C(Sc1ccccc1)c1ccccc1 (centres undefined)	57.2	.	.	.	?	?	.	.	.
O=C(NNC(=O)c1ccccc1Br)c1cccc(Cl)c1	.	.	.	.	.	.	/	/	/
CC(=O)c1ccc(NC(=O)C(C)OC(=O)c2ccc(NS(=O)(=O)c3ccc(F)c(F)c3)cc2)cc1 (centres undefined)	.	.	.	.	.	.	/	/	/
COc1ccccc1N1N=C(c2ccc([N+](=O)[O-])cc2)CC1c1ccccc1 (centres undefined)	.	.	38	.	.	16503	48	.	.
O=C(O)C1C2C=CC(C2)C1C(=O)N1CCc2ccccc21 (centres undefined)	38.6	.	.	.	.	.	.	.	.
COC(=O)c1cccnc1-n1c(=O)c2cccnc2n(Cc2cccc([N+](=O)[O-])c2)c1=O	.	.	.	.	.	.	/	/	/
CCOc1ccc(NS(=O)(=O)c2ccc(C(=O)NC3CCC(O)CC3)cc2)cc1 (centres undefined)	.	.	.	.	.	.	/	/	/
O=C(CCNS(=O)(=O)c1ccc(Br)s1)NCc1ccc2c(c1)OCO2	.	.	.	.	.	.	/	/	/
O=C(COC(=O)c1ccc(S(=O)(=O)NCc2ccco2)cc1)Nc1ccccc1OC(F)F	.	.	.	.	.	.	/	/	/
CCOc1ccc2nc3cc(NCc4ccc(OC)cc4)ccc3c(N)c2c1	.	.	70	.	.	.	33	.	.
CC(C)Oc1ccc(C(=O)Nc2cc(S(=O)(=O)N3CCOCC3)ccc2N2CCOCC2)cc1	.	.	.	.	.	.	/	/	/	Vc quorum ag-2=.
CCc1ccc(C(=O)Nc2ccc3c(c2)n(C)c(=O)n3C)cc1	.	.	.	.	.	.	/	/	/
O=C(Nc1ccccc1C(=O)O)c1cccc(S(=O)(=O)Nc2ccc(Br)cc2)c1	.	.	.	.	.	.	.	.	.
CCOC(=O)CCCCC(=O)c1[nH]c(=O)[nH]c1CSc1nc(C)cc(C)n1	.	.	.	.	.	.	.	.	.
CCc1ccc(OCCNC(=O)c2cccs2)cc1	.	/	.	.	.	.	/	/	/	Vc quorum ag-2=.
COc1ccc(OC)c(NC(=O)c2cc3ccccc3o2)c1	.	.	.	.	.	.	/	/	/
C=CCn1c(C)nnc1SCC(=O)Nc1ccc2c(c1)OCCO2	.	.	.	.	.	.	/	/	/
CCCC(=O)NC1CCCc2c1cnn2-c1ccc(C)c(C)c1 (centres undefined)	.	.	.	.	.	.	/	/	/	Vc quorum ag-2=.
Cc1ccc(C2CC(c3ccc(NS(C)(=O)=O)cc3)=NN2C(=O)c2ccco2)cc1 (centres undefined)	36.1	.	.	.	.	.	.	.	.
COC(=O)c1c(O)cc(C(C)(C)C)n(-c2ccc(F)cc2)c1=O	.	.	.	.	.	.	/	/	/
COCCN(C(=O)C1CCC1)c1nnc(-c2cccnc2)s1	.	.	.	.	.	.	/	/	/	Vc quorum ag-2=.
CCN1C(=O)/C(=C2\C=Cc3ccccc3N2CC)SC1=S	.	.	.	.	.	.	/	/	/
COc1ccc(S(=O)(=O)NC(C)C(=O)NCc2cccnc2)cc1OC (centres undefined)	44.0	.	.	.	.	.	.	.	.
